This is part of a sample that, as a whole, favours compounds with a hit. Of some 83,000 tested, about 20% had one in any assay.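 Single-dose data. Exposure time 48 hours. Values below 10 considered active.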 Values without a mark were called inactive. Active and inactive are the calls of the source.

This experiment has as its system SNB-75 CNS. Put plainly: NCI-60 one-dose screen, 48 h (100 = growth as untreated, 0 = no growth, -100 = all killed). To be noted: 10 µM unless noted. The method, then: Growth inhibition of the SNB-75 human tumor cell line is measured as a screen for anti-cancer activity. Cells are grown in 96 well plates and exposed to the test compound for 48 hours. Compounds are tested at a single concentration, which is 10^-5 M for most compounds. The reported endpoint is percent growth (GI% or GIPRCNT), where numbers from 0 - 100% represent growth inhibition, and numbers from -100% - 0 represent cell death. For example, a value of 40 represents 60% growth inhibition. A value of 0 means no net growth occurred over the course of the experiment. A value of -40 indicates 40% of cells at the beginning of the experiment died by the end of the experiment. A value of -100 means all cells are dead at the end of the experiment.
NCI-60 Human Tumor Cell Lines Screen was performed using the standard one-dose NCI protocol, which is described in more detail at https://dtp.cancer.gov/discovery_development/nci-60/default.htm.
Compounds with GIPRCNT values below 10 were considered active. Activity score was based on GIPRCNT using the following formula: […]
Score is 0 for GIPRCNT values of 100 or above, 50 for GIPRCNT values of 0, and 100 for GIPRCNT values of -100.
`FC(F)(F)Oc1ccc2nc3nc4ccc[nH]c4cc3c2c1`: the growth was 61.7%.
For `N#Cc1c(N)n(CCNC(=O)c2ccccc2)c2nc3ccccc3nc12`, the growth is 116%.
For the compound `Cn1c(NCCc2ccc(O)c(O)c2)nc2c1c(=O)n(Cc1ccc(Cl)c(Cl)c1)c(=O)n2C`, the growth is 56.1%.
As to `COc1nc2c(c(=O)n1C)CN(Cc1ccccc1)C=N2`, the growth was 78%.
For `COc1ccc(-c2cc(-c3ccc(Nc4ccnc5cc(Cl)ccc45)cc3)nc(N3CCOCC3)n2)cc1`, the growth is -14.8% (active).
For `O=C(O)c1ccc(NC(=O)c2ccc(-c3cccc([N+](=O)[O-])c3)o2)cc1`, the growth was 88%.
As to `O=C(O)c1c(=O)cccc2ssc12`, the growth was 26.9%.
As to `COc1ccc(C2CC(c3ccc(Cl)cc3)=NN2/C=C2\SC(=S)N(NC(=O)Cc3ccccc3Nc3c(Cl)cccc3Cl)C2=O)cc1` (stereo not given), the growth was 58.4%.
On to `O=[N+]([O-])c1ccc2c(c1)Cc1cc(F)ccc1-2`, for which the growth was 92.1%.
With `CCn1c(Cc2ccccc2Nc2c(Cl)cccc2Cl)nnc1SCC(=O)NN1C(=O)/C(=C/c2cc(OC)c(O)c(OC)c2)SC1=S`, the growth was 2.65% (active).
As to `CSc1ccc(-c2n[nH]nc2-c2cc3ccccc3s2)cc1`, the growth was 44.5%.
As for `COc1cc(/C=C/C(=O)Nc2cccnc2Nc2ccc(F)cc2)cc(OC)c1OC`, the figure is 97%; as for `COc1ccc(SC2c3cc(OC)c(OC)cc3Oc3nc(N)c(C#N)c(N)c32)cc1` (stereo not given), -65.2% (active); as for `Cc1nc(Nc2ccc(F)c(Cl)c2)sc1C(=O)O`, -13.4% (active).
With `COc1cccc2c1C(=O)c1c(O)c3c(c(O)c1C2=O)C[C@](O)(C(=O)CO)C[C@H]3O[C@@H]1C[C@@H](NC(=O)CCCCCN(C)C2(c3ccc(F)cc3)CC3CCC2C3)[C@H](O)[C@@H](C)O1` (stereo not given in full), the growth was 41.3%.
On to `CC(O)CN(CC(C)O)c1ccc2c(c1)Cc1cc([N+](=O)[O-])ccc1-2` (stereo not given), for which the growth was 87.5%.
The result for `Cc1cc(NS(=O)(=O)c2ccc(-c3cnc(C4CC4)o3)cc2)ccc1Cl` reads -0.004% (active); that for `CCOC(=O)n1cc(-c2nonc2-c2cn(C)c3ncccc23)c2cc(F)ccc21`, 64.3%.
As for `NNCCc1ccc(NC(=O)CCCc2ccc(/C=C/C(=O)NO)cc2)cc1`, the figure is 53%; as for `COc1cccc(/C=C2\Oc3cc(OCCN4CCCC4)ccc3C2=O)c1`, 87.3%.
Turning to `COC(=O)c1cccc(NC(=O)c2ccc(-c3cccc(N)c3)o2)c1`, the growth is 93.2%.
As to `CCOc1cc2ncc(C#N)c(Nc3ccc(OCc4cccc(F)c4)c(Cl)c3)c2cc1NC(=O)CC1CCSS1` (stereo not given), the growth is 102%.
For `CC[C@@H](C(=O)[C@@H](C)[C@@H](O)[C@H](C)[C@@H]1O[C@@H]([C@@H](CC)C(=O)O)CC[C@@H]1C)[C@H]1OC2(C=C[C@@H](O)[C@]3(CC[C@@](C)([C@H]4CC[C@](O)(CC)[C@H](C)O4)O3)O2)[C@H](C)C[C@@H]1C` (stereo not given in full), the growth was -28.8% (active).
Consider `O=C1C=C(O)C(=O)C(CC2=C(O)C(=O)C=C(O)C2=O)=C1O`, for which the growth was 83.5%.
Take `C(=C\c1nccc2c1[nH]c1ccccc12)/c1ccccc1`: the growth is -20.1% (active).
The result for `CCOc1ccc(C(C)=O)cc1NC(=O)c1cccc(-c2nnn(CC)n2)c1` reads 6.99% (active); that for `CC1=CC(=NN=c2cc(C)n([O-])c(C)c2)C=C(C)[N+]1=O`, 64.7%.
As for `C=C1C(=O)O[C@H]2[C@H]1CC/C(COC(=O)c1cc3cc(OC)ccc3[nH]1)=C\CC[C@@]1(C)O[C@@H]21`, the figure is -68.5% (active).
With `Cc1ccc(/C=C2\SC(=S)N(CC(=O)NCCCN3CCOCC3)C2=O)cc1`, the growth was 87.2%.
`COc1ccc(C(=O)COc2cccc(/C=C3\CSc4ccccc4C3=O)c2)cc1`: the growth was 91.6%.
With `Cc1cc(N2CCN(c3ccnc4cc(Cl)ccc34)CC2)nc(NC2CCCCC2)n1`, the growth is 58.2%.
Take `Cc1ccc(OC(=O)c2ccc(Cl)cc2)cc1`: the growth was 77.1%.
Consider `OCCN1CCN(c2nc(Nc3ccc(-c4nc5ccccc5[nH]4)cc3)c3cn[nH]c3n2)CC1`, for which the growth is -96.6% (active).
Take `CCOc1cc2c(cc1OCC)C(c1cc(OC)c(O)cc1Cl)NCC2` (stereo not given): the growth is 82.2%.
On to `CN(C)c1ccc(NC(=O)c2ccc(/C=C/C(=O)c3ncc[nH]3)cc2)cc1`, for which the growth was 68.7%.
The result for `COc1ccc(C2CC(c3ccc4ccccc4c3)=NN2/C=C2\SC(=S)N(NC(=O)Cc3ccccc3Nc3c(Cl)cccc3Cl)C2=O)cc1` (stereo not given) reads -15.7% (active); that for `Cc1cc(N2CCCC2)nc(NC2CCCC(Nc3ccnc4cc(Cl)ccc34)C2)n1` (stereo not given), -68.6% (active); that for `C=CC(=O)Nc1cccc(-c2nc(SC)nc(Nc3cccc(OC)c3)c2C#N)c1`, 18%.
As for `O=c1c2c3c(sc2nc(N/N=C/c2cn(-c4ccccc4)nc2-c2ccc(Cl)cc2)n1Cc1ccccc1)CCCC3`, the figure is 102%; as for `CC(=O)c1nc2ccccc2n1CC(=O)c1cccc(Cl)c1`, 21%.

These data come from PubChem BioAssay (NCI).
